# Assay results reported in the supplement of paper PMC8728848.
# Shown is part of a subset that was picked to be rich in the strongest signals.
# Assays:
# Assay in all cases: glycan array binding signal (z-score within array); higher = stronger binding
# Settings in all cases: glycan notation: IUPAC condensed, linker removed
# [1] = molecular target: Fuc(a1-2)Gal
# Procedure, shortened: (§1)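 The binding signal is a Z-score computed within each array and averaged over linkers. Arrays of the same protein sequence at different concentrations or buffers were also averaged together. Data originate from 3228 arrays in the Consortium for Functional Glycomics database, kept only where the protein sequence was available.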
# [2] = molecular target: Fuc(a1-2)Gal(b1-3)GalNAc(b1-3)Gal(a1-4)Gal(b1-4)Glc
# Procedure, shortened: as §1
# [3] = molecular target: Fuc(a1-2)Gal(b1-4)Glc6S
# Procedure, shortened: as §1
# [4] = molecular target: Fuc(a1-2)Gal(b1-4)GlcNAc(b1-3)Gal(b1-4)GlcNAc
# Procedure, shortened: as §1
# [5] = molecular target: Fuc(a1-2)Gal(b1-4)GlcNAc6S
# Procedure, shortened: as §1
# [6] = molecular target: Fuc(a1-2)[GalNAc(a1-3)]Gal(b1-3)GlcNAc(b1-2)Man(a1-3)[Fuc(a1-2)[GalNAc(a1-3)]Gal(b1-3)GlcNAc(b1-2)Man(a1-6)]Man(b1-4)GlcNAc(b1-4)GlcNAc
# Procedure, shortened: as §1
# [7] = molecular target: Fuc(a1-2)[GalNAc(a1-3)]Gal(b1-4)GlcNAc(b1-3)Gal(b1-4)GlcNAc(b1-3)Gal(b1-4)GlcNAc
# Procedure, shortened: as §1
# [8] = molecular target: Fuc(a1-3)GlcNAc
# Procedure, shortened: as §1
# [9] = molecular target: Gal(a1-3)Gal(b1-4)Glc
# Procedure, shortened: as §1
# [10] = molecular target: Gal(a1-3)Gal(b1-4)GlcNAc
# Procedure, shortened: as §1
# [11] = molecular target: Gal(a1-3)GalNAc
# Procedure, shortened: as §1
# [12] = molecular target: Gal(b1-3)GalNAc(a1-3)[Fuc(a1-2)]Gal(b1-4)GlcNAc
# Procedure, shortened: as §1
# [13] = molecular target: Gal(b1-3)GlcNAc
# Procedure, shortened: as §1
# [14] = molecular target: Gal(b1-3)[Fuc(a1-4)]GlcNAc
# Procedure, shortened: as §1
# [15] = molecular target: Gal(b1-3)[Fuc(a1-4)]GlcNAc(b1-3)Gal(b1-4)GlcNAc
# Procedure, shortened: as §1
# [16] = molecular target: Gal(b1-4)GalNAc(b1-3)[Fuc(a1-2)]Gal(b1-4)GlcNAc
# Procedure, shortened: as §1
# [17] = molecular target: Gal(b1-4)Glc6S
# Procedure, shortened: as §1
# [18] = molecular target: Gal(b1-4)GlcNAc(b1-2)Man(a1-3)[Gal(b1-4)GlcNAc(b1-2)Man(a1-6)]Man(b1-4)GlcNAc(b1-4)[Fuc(a1-6)]GlcNAc
# Procedure, shortened: as §1
# [19] = molecular target: Gal(b1-4)GlcNAc(b1-2)Man(a1-6)[GlcNAc(b1-2)Man(a1-3)]Man(b1-4)GlcNAc(b1-4)GlcNAc
# Procedure, shortened: as §1
# [20] = molecular target: Gal(b1-4)GlcNAc(b1-3)[Gal(b1-4)GlcNAc(b1-6)]GalNAc
# Procedure, shortened: as §1
# [21] = molecular target: Gal3S(b1-4)[Fuc(a1-3)]Glc6S
# Procedure, shortened: as §1
# [22] = molecular target: GalNAc(a1-3)GalNAc(a1-3)Gal(a1-4)Gal(b1-4)GlcNAc
# Procedure, shortened: as §1
# [23] = molecular target: GalNAc(b1-3)Gal(a1-4)Gal(b1-4)GlcNAc(b1-3)Gal(b1-4)Glc
# Procedure, shortened: as §1
# [24] = molecular target: GlcNAc(a1-4)Gal(b1-4)GalNAc
# Procedure, shortened: as §1
# [25] = molecular target: GlcNAc(a1-4)Gal(b1-4)GlcNAc(b1-3)Gal(b1-4)[Fuc(a1-3)]GlcNAc(b1-3)Gal(b1-4)[Fuc(a1-3)]GlcNAc
# Procedure, shortened: as §1
# [26] = molecular target: GlcNAc(b1-2)Man(a1-3)[GlcNAc(b1-2)Man(a1-6)]Man(b1-4)GlcNAc(b1-4)[Fuc(a1-6)]GlcNAc
# Procedure, shortened: as §1
# [27] = molecular target: GlcNAc3Prop(b1-4)GlcNAc
# Procedure, shortened: as §1
# [28] = molecular target: Man(a1-2)Man(a1-6)[Man(a1-3)]Man(a1-6)[Man(a1-2)Man(a1-2)Man(a1-3)]Man
# Procedure, shortened: as §1
# [29] = molecular target: Neu5Ac(a2-3)Gal(b1-3)GlcNAc(b1-3)GalNAc
# Procedure, shortened: as §1
# [30] = molecular target: Neu5Ac(a2-3)Gal(b1-4)[Fuc(a1-3)]GlcNAc(b1-3)GalNAc
# Procedure, shortened: as §1
binder,measurement,setting,value
"SRS2 (Toxoplasma gondii), O15695 (protein) MATRASLARQKTGAACLAVLTASPSVVAAKPWKRWVGVSVILASAFAVGVSAGPPYRYEPEKFTCRPKKGILSQWVSLLYQVQHNITFACEEATPVPTTLISEEHGLMVCAENMTPEECEANPAPLSAFLPGATKEWVTGDSVLTGLKISVPESQYPANAKSFRVGCRHNTKTGNTCMLTIHVEPRDPAVERQEARCSYTENSTLPKIFVTKDSNTMTLACGPHGAPMPESYTENYCSTPDTCDEKPFTSVIPGYLSKWFFGDPKSPLGARVRIPPEQIPSSPQINYFGCTGPTEGEGPKYNCTVPVPLGGGDPSEGSRPGGGSGGGKRGGGQGGGGSLAGFDFRQGSARHSLPSRMALSASALLAMTALAY",glycan array binding signal (z-score),[1],0.535
same,glycan array binding signal (z-score),[2],0.231
same,glycan array binding signal (z-score),[3],0.222
same,glycan array binding signal (z-score),[4],0.699
same,glycan array binding signal (z-score),[5],0.345
same,glycan array binding signal (z-score),[6],-0.13
same,glycan array binding signal (z-score),[7],0.391
same,glycan array binding signal (z-score),[8],0.522
same,glycan array binding signal (z-score),[9],-0.428
same,glycan array binding signal (z-score),[10],0.159
same,glycan array binding signal (z-score),[11],0.369
same,glycan array binding signal (z-score),[12],-0.437
same,glycan array binding signal (z-score),[13],-0.506
same,glycan array binding signal (z-score),[14],-0.246
same,glycan array binding signal (z-score),[15],-0.495
same,glycan array binding signal (z-score),[16],-0.802
same,glycan array binding signal (z-score),[17],-0.35
same,glycan array binding signal (z-score),[18],1.54
same,glycan array binding signal (z-score),[19],1.51
same,glycan array binding signal (z-score),[20],6.82
same,glycan array binding signal (z-score),[21],2.13
same,glycan array binding signal (z-score),[22],0.55
same,glycan array binding signal (z-score),[23],-0.134
same,glycan array binding signal (z-score),[24],-0.448
same,glycan array binding signal (z-score),[25],2.07
same,glycan array binding signal (z-score),[26],14.3
same,glycan array binding signal (z-score),[27],0.829
same,glycan array binding signal (z-score),[28],0.304
same,glycan array binding signal (z-score),[29],1.3
same,glycan array binding signal (z-score),[30],1.72
